HttQ103 aggreg: inhibitors of mutant huntingtin aggregate formation in PC12 cells; Potency, µM (top dose mostly 46.1 µM), inactives show at the highest dose activity change, negative = inhibition, usual class: inhibitors; 220,000 tested, 1.1% active; PC12 HttQ103-GFP aggregates, Acumen cytometry, 40 h; active = well fitted curve in the direction sought with a large enough effect; inconclusive = small, poorly fitted or top-dose-only effect, or another doubt; inactive = no such curve, though single readings can be large; an effect the other way counts as inactive or inconclusive; note: % is set by controls: 0 for no effect and ±100 for the full control effect; nearly all actives have a fitted effect of over 60% in size
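Huntingtin Q103 exon 1–GFP aggregates in induced PC12 cells (100 nM tebufenozide) were quantified by cytometry from lysates, with compounds dosed in titration.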
HPGD block: inhibitors of human 15-hydroxyprostaglandin dehydrogenase (HPGD). P15428. purified HPGD, NADH fluorescence kinetic, PGE2 substrate. Potency, µM, inactives show at the highest dose activity change, negative = inhibition, actives largely listed as inhibitors. 150,000 tested, 4.3% active; note: % is set by controls: 0 for no effect and ±100 for the full control effect
Target sequence (P15428 whole entry, looked up): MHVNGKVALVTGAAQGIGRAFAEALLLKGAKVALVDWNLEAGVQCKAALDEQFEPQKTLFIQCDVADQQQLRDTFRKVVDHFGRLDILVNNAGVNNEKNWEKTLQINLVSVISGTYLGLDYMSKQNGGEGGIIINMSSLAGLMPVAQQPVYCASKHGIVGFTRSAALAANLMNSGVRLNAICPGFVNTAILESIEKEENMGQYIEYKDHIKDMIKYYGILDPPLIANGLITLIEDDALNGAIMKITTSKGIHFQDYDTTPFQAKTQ
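NADH formation kinetics: reaction with 30 uM PGE2 and 1 mM NAD+ (final), 20 nM enzyme, Tris-HCl pH 8 with Tween 20, after 15 min compound preincubation at room temperature. Fluorescence change, last versus first of five reads.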
ALDH1A1 block: ALDH1A1 (human) enzyme inhibition; 220,000 tested, 7.3% active; P00352; Potency, µM (highest dose often 75.3 µM), for inactives: top-dose activity, negative = inhibition, actives largely listed as inhibitors; Purified ALDH1A1, NADH fluorescence, propionaldehyde substrate;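 note: plate controls were no enzyme wells and a reference inhibitor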
Target sequence (P00352 whole entry, looked up): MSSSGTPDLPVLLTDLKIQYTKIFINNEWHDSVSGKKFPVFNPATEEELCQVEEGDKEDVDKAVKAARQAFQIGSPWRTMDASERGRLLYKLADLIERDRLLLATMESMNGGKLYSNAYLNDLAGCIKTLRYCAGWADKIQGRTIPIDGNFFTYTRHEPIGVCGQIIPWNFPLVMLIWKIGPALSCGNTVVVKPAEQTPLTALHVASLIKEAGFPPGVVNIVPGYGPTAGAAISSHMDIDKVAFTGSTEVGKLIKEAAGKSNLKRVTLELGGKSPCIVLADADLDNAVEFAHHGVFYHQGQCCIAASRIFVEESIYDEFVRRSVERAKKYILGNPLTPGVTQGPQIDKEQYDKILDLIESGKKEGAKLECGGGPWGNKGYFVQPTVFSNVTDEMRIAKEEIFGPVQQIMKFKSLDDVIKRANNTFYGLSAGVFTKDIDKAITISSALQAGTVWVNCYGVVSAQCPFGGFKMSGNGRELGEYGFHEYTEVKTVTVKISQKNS
JMJD2E inh: JMJD2E (human) inhibition; B2RXH2; JMJD2E catalytic domain, FDH-coupled NADH fluorescence (FDH is formaldehyde dehydrogenase); Potency, µM (titrated, usually from 57.1 µM), inactives show at the highest dose activity change, negative = inhibition, hits mostly inhibitors; 230,000 tested, 1.6% active;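 note: 0% = wells with enzyme and -100% = buffer wells without enzyme; nearly all actives have a fitted effect of over 50% in size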
Lamin A splicing: LMNA splicing modulation; 200,000 tested, 0.01% active; AID 1487; HeLa LMNA splicing GFP/RFP minigene ratio, 48 h; Potency, µM (series often up to 46.1 µM), for inactives: top-dose ratio change, negative = inhibition, hits mostly inhibitors; active = well fitted inhibition curve with a large enough effect in the signal ratio, with a control signal flat, not every such curve was filed as active; inconclusive = small, poorly fitted or top-dose-only effect, or effect the other way, or a change in a side signal; the % refers to the signal ratio; note: % is set by controls: 0 for no effect and ±100 for the full control effect
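S3 HeLa cells stably expressing lamin A-EGFP splicing minigene plus DsRed2, 600 cells/well, 48 h compound exposure at 37C. Laser-scanning cytometry; analysed as GFP (500-530 nm)/RFP (575-640 nm) total intensity ratio; 0.5% DMSO vehicle.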
HTT cytoprotect: protects HTT-Q103 PC12 cells, measured by ATP | 230,000 tested, 0.14% active | PC12 HTT-Q103 induced, cytoprotection, ATP luminescence, 40 h | Potency, µM (series often up to 56.4 µM), without a hit: cytoprotection (ATP increase), hits mostly activators; active = well fitted curve in the direction sought with a large enough effect; inconclusive = small, poorly fitted or top-dose-only effect, or another doubt; inactive = no such curve, though single readings can be large; an effect the other way counts as inactive or inconclusive; note: % of control where 0% means no effect; nearly all actives have a fitted effect of over 45% in size
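Rat PC12, Q103 Htt exon1-GFP fusion, ecdysone promoter; tebufenozide inducer 100 nM final; compound titration; qHTS, 1500 cells/well; ATPlite luminescent read.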
* marks the source's active call; other numbers are inactive results; ? = inconclusive; nt = not tested or not shown; ! = not active in a repeat; [ ] = dose if it differs, or a comment. Most compounds without a hit are left out; they make up all but 9.2% or so of the library. Unless noted, calls come from the whole dose curve; as a rule, active = well fitted inhibition curve with a large enough effect (not every such curve was filed as active); inconclusive = small, poorly fitted or top-dose-only effect, or another doubt; inactive = no such curve, though single readings can be large or run the other way. Potency is the fitted concentration of half-maximal effect.

SMILES	HttQ103 aggreg	HPGD block	ALDH1A1 block	JMJD2E inh	Lamin A splicing	HTT cytoprotect
CSc1nc2ccc(S(=O)(=O)N3CCCCC3)cc2s1	-14%	-1%	9%	7%	-14%	3%
COc1cccc(CN2CCCN(CC(=O)Nc3ccc4c(c3)OCCO4)S2(=O)=O)c1	nt	nt	nt	nt	-5%[46 µM]	nt
COc1ccc(Cn2ccnc2CO)cc1[N+](=O)[O-]	?	nt	6.3µM*	3%	nt	?
COc1ccc(-c2nc3c(c4c2C[C@H](c2ccccc2)OC4)CN(S(=O)(=O)c2ccc(C#N)cc2)CC3)c(C)c1	nt	1%	0.5µM*	10%[11.4 µM]	?	-16%[10 µM]
COc1ccc(CNC(=O)COC(=O)C2CC3C=CC2C3)cc1 (stereo not given)	-8%	?	11µM*	2%	-5%	-7%[10 µM]
c1cc2c(cc1-c1csc(NNC3=NCCCCC3)n1)OCCO2	-25%	nt	20µM*	?	8%[46 µM]	?
CCOC(=O)c1sc(NCC2CCCO2)nc1C (stereo not given)	?	13µM*	-4%	7%	-5%	?
O=C1/C(=C/c2ccco2)SC(=S)N1CC1CCCO1 (stereo not given)	-8%[9.22 µM]	nt	nt	11µM*	nt	12%[10 µM]
O=c1n(Cc2ccccc2Cl)nc2n1-c1ccccc1SC2	-18%[9.22 µM]	nt	nt	-7%	nt	-13%[10 µM]
CN(C)C(=O)CSc1nc2ccccc2c(=O)[nH]1	13%	-22%	-11%	4%	-7%	3%
CC(C)CC[n+]1ccn(-c2nc3ccccc3nc2[N-]S(=O)(=O)c2ccc(Cl)cc2)c1	4%[9.22 µM]	nt	nt	?	nt	32%[10 µM]
COC(=O)c1c(-c2ccc(OC)c(OC)c2)csc1N	-1%	28µM*	4µM*	-17%	1%	-13%
COc1ccc(N2CC(C(=O)NCc3nnnn3-c3ccc(C)c(C)c3)CC2=O)cc1 (stereo not given)	nt	nt	nt	nt	4%[46 µM]	nt
O=C(CCSc1ccc(Cl)cc1)NC12CC3CC(CC(C3)C1)C2	?	?	?	?	-19%	-93%
Cc1ccc(-n2c(=O)[nH]c3ncccc3c2=O)cc1	-4%[9.22 µM]	nt	?	7%	nt	7%[10 µM]
Cn1c(SCC(=O)NC(=O)Nc2ccccc2)nnc1-c1ccncc1	5%[9.22 µM]	nt	nt	5%	nt	-9%[10 µM]
Cc1cc(NC(=S)Nc2ccc(C)c(Cl)c2)n[nH]1	5%[9.22 µM]	nt	1.4µM*	-3%	nt	-65%
Brc1cccc(-c2nnc3n2CCCCC3)c1	-9%	6.3µM*	-12%	7%	1%	8%[0.074 µM]
COc1cccc(NC(=S)N2CCn3cccc3C2c2cccnc2)c1 (stereo not given)	-14%	nt	14µM*	0%	-19%[46 µM]	-26%
N#CC1=C(N)SC(N)=C(C#N)C1CCC1CCCCC1	0.89µM*	16µM*	14µM*	?	?	10%[10 µM]
O=c1[nH]c2cc(S(=O)(=O)CCO)ccc2o1	-16%[9.22 µM]	nt	-5%	9%	nt	0%[10 µM]
CN(Cc1ccccc1)C(=O)CSc1nc2ccccc2n1Cc1ccccc1F	nt	nt	nt	nt	9%[46 µM]	nt
Cc1ccc(S(=O)(=O)/N=C2\SC(CC(=O)Nc3ccc(F)cc3)C(=O)N2c2ccccc2)cc1 (stereo not given)	-3%	-20%	5.6µM*	0%	1%	-6%[10 µM]
CCOC(=O)C1CCN(C(=O)CS(=O)Cc2nc(-c3ccc(C)cc3)oc2C)CC1 (stereo not given)	8%	-15%	25µM*	-5%	-13%	-1%
C/C=C1/C(=O)C[C@H]2[C@@H]3CCC4=CC(=O)CC[C@]4(C)[C@H]3CC[C@]12C	nt	0%	?	nt	nt	-57%
SMILES	HttQ103 aggreg	HPGD block	ALDH1A1 block	JMJD2E inh	Lamin A splicing	HTT cytoprotect
CCOC(=O)C(NC(=O)c1ccc(OC)cc1)(N1CCCC1=O)C(F)(F)F (stereo not given)	-6%	2%	6%	-4%	-6%	nt
COC(=O)N1CCC2(CCCN(C(c3ccccc3)c3ccccc3)C2)CC1	nt	1%	6%	nt	nt	8%
O=C(CCl)N(c1ccccc1)C1CCS(=O)(=O)C1 (stereo not given)	8.9µM*	-1%	0.063µM*	4%	?	13%[10 µM]
O=C(NC1CCS(=O)(=O)C1)c1ccc(S(=O)(=O)N2CCCCC2)cc1 (stereo not given)	-4%[9.22 µM]	nt	25µM*	7%	nt	10%[10 µM]
Cc1nc(Nc2ccccc2)sc1-c1ccccc1	2%	nt	22µM*	3%	?	-35%[10 µM]
COc1ccc(N2CCN(C(=O)c3ccc(NS(=O)(=O)c4ccc(F)c(F)c4)cc3)CC2)cc1	10µM*	-24%	1%	-8%	?	-13%[10 µM]
COc1ccc(-c2ccc(C(c3c(C)[nH][nH]c3=O)c3c(C)[nH][nH]c3=O)o2)c([N+](=O)[O-])c1	-8%	nt	10µM*	38%	?	14%
CCOC(=O)C1(C)C=C(Nc2ccc(OC)cc2)C(=O)N1c1ccc(OC)cc1 (stereo not given)	26%	?	2.8µM*	0%	-11%	-13%[10 µM]
COc1ccc(CCNC(=O)Cn2c(=O)n(Cc3ccco3)c(=O)c3ccc(Cl)cc32)cc1OC	12%	-11%	?	1%	4%	-4%
O=C(Nc1ccc(F)cc1F)NC1CC1	-6%	nt	2%	1%	nt	nt
COC(=O)c1sc(N2C(=O)C(=O)/C(=C(/O)c3ccccc3)C2c2ccco2)nc1C (stereo not given)	12%	25µM*	-2%	4%	-6%	nt
COc1ncnc2c1oc1nc(CC(C)C)c3c(c12)CC(C)(C)OC3	-8%	-9%	1µM*	0%	-8%	-23%
COC(=O)c1c(NC(=O)CCNCc2ccco2)sc2c1CCC2	-6%[9.22 µM]	nt	24µM*	?	nt	1%[10 µM]
Cc1ccc(C(=O)N[C@H](C(=O)OCc2cc(=O)oc3cc(C)ccc23)C(C)C)cc1	-14%	-11%	3%	5%	-6%	20%[1.9 µM]
CCC1=C2CC[C@H]3C(=O)N(C)C(=O)[C@H]3[C@H]2[C@@]2(C)C(=O)N(CC(=O)OC)C(=O)N2C1=O	nt	-12%	-5%	-7%	nt	-29%
CCOC(=O)c1c(NC(=O)C(Sc2ccccc2)c2ccccc2)sc(C(N)=O)c1C (stereo not given)	-17%	28µM*	14µM*	1%	13%	-17%
Cc1ccc(C)c(CNC(=O)c2sc3ncnc(N(C)C4CCCCC4)c3c2C)c1	nt	nt	nt	nt	-5%[46 µM]	nt
CC(=O)OCC(=O)[C@@]1(O)CCC2C3CCC4=CC(=O)CC[C@]4(C)C3C(O)C[C@]21C (stereo not given in full)	nt	-8%	3%	0%	nt	-34%
Cc1[nH][nH]c(=O)c1C(c1ccc(-c2ccc(F)cc2)o1)c1c(C)[nH][nH]c1=O	21%[9.22 µM]	nt	25µM*	31%	?	-3%[10 µM]
